Data reported in PubChem BioAssay (Tox21).
Where “and” joins values, the source holds several entries; their conditions need not be identical. Identical values can stand only once. Inconclusive results are not listed. Entries that show only a call come without a potency. Some compounds were tested as several samples or in several runs, with calls that do not always agree. Calls of active or inactive are those of the source. Unless noted, calls come from the whole dose curve; as a rule, active = well fitted curve in the direction sought with a large enough effect in the repeat runs; inconclusive = weak or mixed curves; inactive = no such curve, though single readings can be large; an effect the other way counts as inactive or inconclusive.

Columns and labels:
[1] = A CellTox Green Cytotoxicity Assay to monitor cytotoxicity in HEK293 cells - 32 hour (AID 1224881); note: nearly all actives have a fitted effect of over 40% in size
Procedure, shortened: (§1)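 HEK293 cells premixed with CellTox Green dye were seeded at 600 cells/well and left 5 h at 37 C/5% CO2 before pin transfer of 23 nL compound in DMSO. Fluorescence from dye bound to dead-cell DNA was read during 40 h treatment.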

[2] = A CellTox Green Cytotoxicity Assay to monitor cytotoxicity in HepG2 cells - 0 hour (AID 1224882); note: nearly all actives have a fitted effect of over 35% in size
Procedure, shortened: (§2)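 HepG2 cells were seeded together with the CellTox Green dye at 600 cells/well, left 5 h at 37 C/5% CO2, then given compounds in DMSO. Fluorescence from dye bound to dead-cell DNA was read repeatedly over 40 h of treatment at 37 C.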

[3] = A CellTox Green Cytotoxicity Assay to monitor cytotoxicity in HepG2 cells - 32 hour (AID 1224883); note: nearly all actives have a fitted effect of over 50% in size; note: potency is the fitted concentration of half-maximal effect
Procedure, shortened: as §2

[4] = A CellTox Green Cytotoxicity Assay to monitor cytotoxicity in HEK293 cells - 8 hour (AID 1224884); note: nearly all actives have a fitted effect of over 35% in size
Procedure, shortened: as §1

[5] = qHTS RealTime-Glo MT Cell Viability Assay in HepG2 cells - 16 hour (AID 1224885); note: nearly all actives have a fitted effect of over 50% in size
Procedure, shortened: (§3)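 Luminescence read-out: viable HepG2 cells reduce a prosubstrate to a NanoLuc substrate, giving a signal proportional to live cell number. Reads taken at 0, 8, 16, 24, 32 and 40 h of compound exposure at 37 C.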

[6] = qHTS RealTime-Glo MT Cell Viability Assay in HEK293 cells - 24 hour (AID 1224886); note: nearly all actives have a fitted effect of over 50% in size; note: potency is the fitted concentration of half-maximal effect
Procedure, shortened: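 Nonlytic real-time viability readout: viable cells convert prosubstrate to NanoLuc substrate, giving luminescence proportional to live cell number. HEK293, 600 cells/well, compound added after 5 h, continuous culture at 37 C.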

[7] = qHTS RealTime-Glo MT Cell Viability Assay in HEK293 cells - 8 hour (AID 1224887); note: nearly all actives have a fitted effect of over 50% in size; note: potency is the fitted concentration of half-maximal effect
Procedure, shortened: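 HEK293 cells mixed with RealTime-Glo reagents (NanoLuc plus cell-permeant prosubstrate) at 600 cells/well, preincubated 5 h at 37 C/5% CO2, then given 23 nL compound in DMSO. Nonlytic luminescence from viable cells was read at 0, 8, 16, 24, 32 and 40 h.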

[8] = A CellTox Green Cytotoxicity Assay to monitor cytotoxicity in HEK293 cells - 16 hour (AID 1224888); note: nearly all actives have a fitted effect of over 35% in size
Procedure, shortened: as §1

[9] = qHTS RealTime-Glo MT Cell Viability Assay in HepG2 cells - 0 hour (AID 1224889); note: nearly all actives have a fitted effect of over 50% in size; note: potency is the fitted concentration of half-maximal effect
Procedure, shortened: as §3

[10] = A CellTox Green Cytotoxicity Assay to monitor cytotoxicity in HepG2 cells - 8 hour (AID 1224890); note: nearly all actives have a fitted effect of over 45% in size
Procedure, shortened: as §2

[11] = qHTS assay to identify small molecule antagonists of the estrogen receptor alpha (ER-alpha) signaling pathway using the BG1 cell line in the presence of 0.1 nM 17-beta-estradiol - cell viability counter screen (AID 1259241); note: nearly all actives have a fitted effect of over 40% in size
Procedure, shortened: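 Live-cell protease activity (CellTiter-Fluor fluorescence, 30 min) was read in the same wells after VM7Luc4E2 cells had been exposed to compounds with 0.1 nM 17beta-estradiol for 22 hr at 37C.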

[12] = qHTS assay to identify small molecule antagonists of the androgen receptor (AR) signaling pathway using the MDA cell line in the presence of 0.5 nM R1881 - cell viability counter screen (AID 1259242); note: nearly all actives have a fitted effect of over 45% in size
Procedure, shortened: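 MDA-kb2 cells (human breast carcinoma, stably carrying MMTV-luciferase reporter) were exposed to compounds with 0.5 nM R1881 (final) for 16 hr at 37C, 0% CO2; viability then read as live-cell protease fluorescence (CellTiter-Fluor, 30 min) in the same wells.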

[13] = target: Estrogen receptor (Homo sapiens) (UniProt P03372); test: qHTS assay to identify small molecule antagonists of the estrogen receptor alpha (ER-alpha) signaling pathway using the BG1 cell line in the presence of 0.1 nM 17-beta-estradiol (AID 1259244); note: nearly all actives have a fitted effect of over 50% in size; note: potency is the fitted concentration of half-maximal effect
Estrogen receptor (Homo sapiens), sequence (P03372 whole entry, looked up): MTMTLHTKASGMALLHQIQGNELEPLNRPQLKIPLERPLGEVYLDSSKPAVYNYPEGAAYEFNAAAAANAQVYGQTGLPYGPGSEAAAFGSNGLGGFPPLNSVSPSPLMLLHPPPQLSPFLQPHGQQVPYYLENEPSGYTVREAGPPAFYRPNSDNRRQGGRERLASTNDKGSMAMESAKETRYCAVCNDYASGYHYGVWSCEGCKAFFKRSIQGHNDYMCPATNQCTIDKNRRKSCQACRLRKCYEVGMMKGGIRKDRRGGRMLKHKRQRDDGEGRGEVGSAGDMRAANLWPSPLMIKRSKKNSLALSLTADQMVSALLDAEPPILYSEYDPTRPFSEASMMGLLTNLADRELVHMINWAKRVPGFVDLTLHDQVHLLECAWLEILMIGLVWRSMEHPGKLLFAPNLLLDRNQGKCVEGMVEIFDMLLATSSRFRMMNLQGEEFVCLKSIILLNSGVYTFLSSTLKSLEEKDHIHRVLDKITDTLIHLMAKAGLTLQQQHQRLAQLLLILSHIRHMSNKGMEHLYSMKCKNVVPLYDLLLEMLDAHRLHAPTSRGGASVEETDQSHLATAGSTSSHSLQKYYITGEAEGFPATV
Procedure, shortened: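 VM7Luc4E2 cells (endogenous full-length ER-alpha, stable 4xERE-luciferase) were grown 5 days in phenol red-free medium with charcoal-stripped FBS, then exposed 22 h at 37C to compounds plus 0.1 nM (final) 17beta-estradiol; ONE-Glo luminescence read-out.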

[14] = qHTS assay to identify small molecule HDAC inhibitors (AID 1259364); note: nearly all actives have a fitted effect of over 45% in size; note: potency is the fitted concentration of half-maximal effect
Procedure, shortened: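 Wild-type HCT-116 cells were plated overnight, exposed to compounds for 2 h at 37 °C, then given HDAC-Glo class I/II luminogenic reagent for 30 min at room temperature before luminescence was read.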

[15] = qHTS assay to identify small molecule HDAC inhibitors - cell viability counter screen (AID 1259365)
Procedure, shortened: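 HCT-116 (wild type), 1,500 cells/well, overnight 37C/5% CO2; compound in DMSO 2hr; CellTiter-Glo 30min RT; luminescence read.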

[16] = qHTS assay to identify small molecule agonists of the sonic hedgehog signaling (Shh) pathway - cell viability counter screen (AID 1259366); note: nearly all actives have a fitted effect of over 50% in size; note: potency is the fitted concentration of half-maximal effect
Procedure, shortened: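 CellTiter-Fluor fluorescence read-out, 1 hr at 37C, added after 23hr compound exposure. Cells: 3T3 Gli1-Luc, an NIH/3T3 clone with stably integrated Gli1-Luc reporter, plated 4hr before compound.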

[17] = qHTS assay to identify small molecule antagonists of the sonic hedgehog signaling (Shh) pathway - cell viability counter screen (AID 1259367); note: nearly all actives have a fitted effect of over 55% in size; note: potency is the fitted concentration of half-maximal effect
Procedure, shortened: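 Seed 3T3 Gli1-Luc cells at 2,000 per well; incubate 4 hr; add compound in DMSO, then conditioned medium; incubate at 37C with 5% CO2; add CellTiter-Fluor after 23 hr; read fluorescence 1 hr later.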

[18] = qHTS assay to identify small molecule agonists of the sonic hedgehog signaling (Shh) pathway (AID 1259368; calls by dose curve; note: nearly all actives have a fitted effect of over 15% in size; note: potency is the fitted concentration of half-maximal effect)
Procedure, shortened: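 NIH/3T3-derived 3T3Gli1-Luc cells carrying a stably integrated Gli1 response element–firefly luciferase reporter were plated, left 4 hr at 37 C, then given compounds in DMSO for 24 hr. Luminescence was read 30 min after adding luciferase reagent.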

[19] = qHTS assay to identify small molecule phospholipidosis (PLD) inducers (AID 1259344; active = well fitted curve in the direction sought with a large enough effect; an effect the other way counts as inactive or inconclusive)
Procedure, shortened: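 Quantitative HTS in HepG2: compound plus LipidTOX Red dye for 24 h, paraformaldehyde fixation with Hoechst 33342, widefield high-content imaging; amiodarone as positive and DMSO as negative control.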

[20] = target: Androgen receptor (Homo sapiens) (UniProt P10275); test: qHTS assay to identify small molecule antagonists of the androgen receptor (AR) signaling pathway using the MDA cell line in the presence of 0.5 nM R1881 (AID 1259243); note: nearly all actives have a fitted effect of over 50% in size; note: potency is the fitted concentration of half-maximal effect
Androgen receptor (Homo sapiens), sequence (P10275 whole entry, looked up): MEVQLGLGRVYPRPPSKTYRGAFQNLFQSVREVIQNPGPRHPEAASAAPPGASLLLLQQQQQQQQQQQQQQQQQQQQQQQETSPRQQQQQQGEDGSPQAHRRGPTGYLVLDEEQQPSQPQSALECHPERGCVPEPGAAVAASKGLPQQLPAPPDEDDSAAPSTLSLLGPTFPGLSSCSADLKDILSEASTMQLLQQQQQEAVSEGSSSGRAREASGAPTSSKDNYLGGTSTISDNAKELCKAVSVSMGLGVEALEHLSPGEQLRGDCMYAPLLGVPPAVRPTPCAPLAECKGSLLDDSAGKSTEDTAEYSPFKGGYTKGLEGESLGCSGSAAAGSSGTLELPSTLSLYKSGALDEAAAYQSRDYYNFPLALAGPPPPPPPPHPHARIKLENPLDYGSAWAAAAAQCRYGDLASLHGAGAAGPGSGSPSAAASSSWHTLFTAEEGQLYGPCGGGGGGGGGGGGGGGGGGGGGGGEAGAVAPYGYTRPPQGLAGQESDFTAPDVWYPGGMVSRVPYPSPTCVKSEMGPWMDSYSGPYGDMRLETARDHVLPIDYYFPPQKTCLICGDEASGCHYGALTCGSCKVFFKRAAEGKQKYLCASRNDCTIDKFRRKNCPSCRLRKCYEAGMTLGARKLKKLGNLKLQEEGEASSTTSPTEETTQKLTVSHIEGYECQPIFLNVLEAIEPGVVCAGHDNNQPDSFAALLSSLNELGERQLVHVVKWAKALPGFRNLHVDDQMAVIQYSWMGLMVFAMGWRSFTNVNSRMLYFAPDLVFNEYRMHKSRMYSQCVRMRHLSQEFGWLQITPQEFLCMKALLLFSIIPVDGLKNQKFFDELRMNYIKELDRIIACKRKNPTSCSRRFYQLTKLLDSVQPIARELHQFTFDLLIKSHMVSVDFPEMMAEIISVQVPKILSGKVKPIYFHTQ
Procedure, shortened: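 MDA-kb2 human breast carcinoma cells carrying an MMTV-luciferase reporter (AR- and GR-responsive) were plated, rested 5 hr at 37C, dosed with compounds, then stimulated with 0.5 nM R1881 (final) for 16 hr; luminescence was read after ONE-Glo.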

Compound	Potency [1]	Potency [2]	Potency [3]	Potency [4]	Potency [5]	Potency [6]	Potency [7]	Potency [8]	Potency [9]	Potency [10]	Potency [11]	Potency [12]	Potency [13]	Potency [14]	outcome [15]	Potency [16]	Potency [17]	Potency [18]	Potency [19]	Potency [20]
CN(C)C	inactive	inactive	inactive	inactive	inactive	inactive	inactive	inactive	inactive	inactive	inactive	inactive	inactive	inactive	inactive	inactive	inactive	inactive		
Nc1ccc2c(c1)C(=O)c1ccccc1C2=O	inactive	inactive	inactive	inactive	inactive	inactive	inactive	inactive	inactive	inactive	inactive	inactive	inactive	951 nM (active) and 770 nM (active)	inactive	inactive	inactive	0.864 µM (active)		
CCCCCC=O	inactive	inactive	inactive	inactive	inactive	inactive	inactive	inactive	inactive	inactive	inactive	inactive	inactive	inactive	inactive	inactive	inactive	inactive		
ClC/C=C/CCl	inactive	inactive	inactive	inactive	inactive	inactive	inactive	inactive	inactive	inactive	inactive	inactive	inactive	inactive	inactive	inactive	inactive	inactive		
O=C(O)c1ccc(O)cc1	inactive	inactive	inactive	inactive	inactive	inactive	inactive	inactive	inactive	inactive	inactive	inactive		inactive	inactive	inactive	inactive	inactive		
NCCS(=O)(=O)O	inactive	inactive	inactive	inactive	inactive	inactive	inactive	inactive	inactive	inactive	inactive	inactive	inactive	inactive	inactive	inactive	22.5 µM (active) and inactive	inactive	inactive	
CC(=O)[C@@]1(O)CC[C@H]2[C@@H]3C[C@H](C)C4=CC(=O)C=C[C@]4(C)[C@@]3(F)[C@@H](O)C[C@@]21C	inactive	inactive	inactive	inactive	inactive	27.5 µM (active) and inactive	inactive	inactive	347 nM (active) and 1.34 µM (active)	inactive	inactive	inactive	inactive	inactive	inactive	inactive	inactive	inactive	inactive	
OC[C@@H](O)[C@@H](O[C@@H]1O[C@H](CO)[C@H](O)[C@H](O)[C@H]1O)[C@H](O)[C@@H](O)CO	inactive	inactive	inactive	inactive	inactive	inactive	inactive	inactive	inactive	inactive	inactive	inactive	inactive	inactive	inactive	inactive	inactive	inactive	inactive	
C=CCOC(=O)C(=C)C	inactive	inactive	inactive	inactive	inactive	inactive	inactive	inactive	inactive	inactive	inactive	inactive		inactive	inactive	inactive	inactive	inactive		
CCCCCCC(C)O (stereo not given)	inactive	inactive	inactive	inactive	inactive	inactive	inactive	inactive	inactive	inactive	inactive	inactive	inactive	inactive	inactive	inactive	inactive	inactive		
C=CN1CCCC1=O	inactive	inactive	inactive	inactive	inactive	inactive	inactive	inactive	inactive	inactive	inactive	inactive	inactive	inactive	inactive	inactive	inactive	inactive		
CCCN1C=CN(C)C1	inactive	inactive	inactive	inactive	inactive	inactive	inactive	inactive	inactive	inactive	inactive	inactive	inactive	inactive	inactive	inactive	inactive	inactive		
CC/C=C\C/C=C\C/C=C\CCCCCCCC(=O)O	inactive	inactive	inactive	inactive	inactive	inactive	inactive	inactive	inactive	inactive	inactive	inactive	inactive	inactive	inactive	inactive	inactive	inactive	inactive	
c1ccc2ncccc2c1	inactive	inactive	inactive	inactive	inactive	inactive	inactive	inactive	inactive	inactive	inactive	inactive	inactive	inactive	inactive	inactive	inactive	inactive		
CCO[Si](CCCNC(N)=O)(OCC)OCC	inactive	inactive	inactive	inactive	inactive	inactive	inactive	inactive	inactive	inactive	inactive	inactive	inactive	inactive	inactive	inactive	inactive	inactive		
Cc1ccc(C(C)(C)C)cc1	inactive	inactive	inactive	inactive	inactive	inactive	inactive	inactive	inactive	inactive	inactive	inactive	inactive	inactive	inactive	inactive	inactive	inactive		
Cc1cccc(Nc2ccccc2C(=O)O)c1C	inactive	inactive	inactive	inactive	inactive	inactive	inactive	inactive	inactive	inactive	inactive	inactive		inactive	inactive	inactive	inactive	inactive	inactive	
C=C[C@@]1(C)CC(=O)[C@]2(O)[C@@]3(C)[C@@H](O)CCC(C)(C)[C@@H]3[C@H](O)[C@H](OC(C)=O)[C@@]2(C)O1	inactive	inactive	inactive	inactive	inactive	inactive	inactive	inactive	inactive	inactive	inactive	inactive	15.4 µM (active) and 7.5 µM (active)	inactive	inactive		inactive	inactive	inactive	
Nc1cc([N+](=O)[O-])ccc1C(=O)O	inactive	inactive	inactive	inactive	inactive	inactive	inactive	inactive	inactive	inactive	inactive	inactive	inactive	49.5 µM (active) and 27.3 µM (active)	inactive	inactive	inactive	inactive		
CCC/C=C/C=O	inactive	inactive	inactive	inactive	inactive	inactive	inactive	inactive	inactive	inactive	inactive	inactive	inactive	inactive	inactive	inactive	inactive	inactive		inactive
CC/C(=C(/CC)c1ccc(O)cc1)c1ccc(O)cc1	inactive	inactive	inactive	inactive	inactive	12.2 µM (active) and 27.5 µM (active)	15.4 µM (active)	inactive	inactive	inactive	inactive	inactive			inactive	inactive	inactive		inactive	
CCCCCCCCCCCCO	inactive	inactive	inactive	inactive	inactive	inactive	inactive	inactive	inactive	inactive	inactive	inactive	inactive	inactive	inactive	inactive	inactive	inactive		
Cc1ccc(S(=O)(=O)NCl)cc1	inactive	inactive	inactive	inactive	inactive	inactive	inactive	inactive	inactive	inactive	inactive	inactive	inactive	inactive	inactive	inactive	inactive	inactive	inactive	
OCCNCCO	inactive	inactive	inactive	inactive	inactive	inactive	inactive	inactive	inactive	inactive	inactive	inactive	inactive	inactive	inactive	inactive	inactive	inactive		
O=Cc1ccccc1C=O	inactive	inactive	21.9 µM (active) and inactive	inactive	inactive	inactive	inactive	inactive	inactive	inactive	inactive	inactive	inactive	inactive	inactive	61.1 µM (active) and inactive	54.5 µM (active) and inactive	inactive	inactive	54.5 µM (active) and inactive
C=C[Si](OCCOC)(OCCOC)OCCOC	inactive	inactive	inactive	inactive	inactive	inactive	inactive	inactive	inactive	inactive	inactive	inactive	inactive	inactive	inactive	inactive	inactive	inactive		
C=CCNCC=C	inactive	inactive	inactive	inactive	inactive	inactive	inactive	inactive	inactive	inactive	inactive	inactive	inactive	inactive	inactive	inactive	inactive	inactive		
